Results reported in article PMC11574364.

Assays:
Assay in all cases: protein domain microarray probed with biotinylated miRNA; Domain array: 20 mM Tris-HCl pH 7.4, 200 mM KCl, 0.2 mM EDTA, 0.05% NP40, 2 ug/ul heparin, overnight 4 C. ORF array: PBS pH 7.0 with RNase inhibitor, 100 ng RNA; high values mean tight binding
Details in all cases: ssRNA
[1] = target: T1, PPRC1 (Homo sapiens, UniProt Q5VV67)
T1 sequence: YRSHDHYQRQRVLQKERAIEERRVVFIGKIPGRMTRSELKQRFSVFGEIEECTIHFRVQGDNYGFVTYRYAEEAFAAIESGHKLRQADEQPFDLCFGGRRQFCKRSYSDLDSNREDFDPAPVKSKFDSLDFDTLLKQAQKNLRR

[2] = target: T2, RBM26(1) (Homo sapiens, UniProt Q5T8P6)
T2 sequence: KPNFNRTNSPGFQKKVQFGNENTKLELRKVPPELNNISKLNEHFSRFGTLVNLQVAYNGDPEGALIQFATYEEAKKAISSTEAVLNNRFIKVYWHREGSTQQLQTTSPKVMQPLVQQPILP

[3] = target: T3, ZNF638 (Homo sapiens, UniProt Q14966)
T3 sequence: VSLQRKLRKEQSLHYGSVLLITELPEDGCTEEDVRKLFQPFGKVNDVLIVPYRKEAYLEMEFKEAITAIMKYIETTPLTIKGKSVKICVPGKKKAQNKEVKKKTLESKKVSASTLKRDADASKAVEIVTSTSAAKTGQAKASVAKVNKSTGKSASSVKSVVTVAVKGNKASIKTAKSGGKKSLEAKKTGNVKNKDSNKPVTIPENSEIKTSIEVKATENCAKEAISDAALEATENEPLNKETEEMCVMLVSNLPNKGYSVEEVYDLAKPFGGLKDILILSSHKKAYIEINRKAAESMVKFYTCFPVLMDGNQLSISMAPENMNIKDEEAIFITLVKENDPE

[4] = target: T4, TIA1 (Homo sapiens, UniProt P31483)
T4 sequence: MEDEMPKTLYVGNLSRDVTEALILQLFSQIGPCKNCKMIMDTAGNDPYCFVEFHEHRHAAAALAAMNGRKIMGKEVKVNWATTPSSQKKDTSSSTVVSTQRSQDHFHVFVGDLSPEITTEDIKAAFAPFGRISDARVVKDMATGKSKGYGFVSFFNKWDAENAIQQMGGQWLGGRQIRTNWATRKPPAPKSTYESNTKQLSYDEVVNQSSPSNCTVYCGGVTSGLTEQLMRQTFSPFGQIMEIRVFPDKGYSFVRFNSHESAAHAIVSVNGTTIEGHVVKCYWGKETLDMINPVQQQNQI

[5] = target: T5, ADAR(2) (Homo sapiens, UniProt P55265)
T5 sequence: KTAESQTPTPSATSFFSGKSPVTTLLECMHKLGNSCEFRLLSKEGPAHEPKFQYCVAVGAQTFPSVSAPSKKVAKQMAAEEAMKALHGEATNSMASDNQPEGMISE

[6] = target: T6, RBM33 (Homo sapiens, UniProt Q96EV2)
T6 sequence: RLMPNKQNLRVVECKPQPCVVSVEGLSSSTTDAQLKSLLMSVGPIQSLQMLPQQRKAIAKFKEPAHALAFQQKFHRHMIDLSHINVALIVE

[7] = target: T7, SETD1B (Homo sapiens, UniProt Q9UPS6)
T7 sequence: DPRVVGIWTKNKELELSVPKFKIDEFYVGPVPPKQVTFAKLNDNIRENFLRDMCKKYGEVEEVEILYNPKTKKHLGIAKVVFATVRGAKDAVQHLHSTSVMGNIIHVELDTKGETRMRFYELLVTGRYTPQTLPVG

[8] = target: PKR(1-2) (Homo sapiens, UniProt P19525)
[9] = target: T8, ADAR(3) (Homo sapiens, UniProt P55265)
T8 sequence: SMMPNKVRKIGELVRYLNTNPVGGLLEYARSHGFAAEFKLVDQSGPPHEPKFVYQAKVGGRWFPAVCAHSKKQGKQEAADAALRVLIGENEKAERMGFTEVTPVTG

[10] = target: DDX9(1)/DHX9 (Homo sapiens, UniProt Q08211)
Sequence of DDX9(1)/DHX9 (Q08211 1-89): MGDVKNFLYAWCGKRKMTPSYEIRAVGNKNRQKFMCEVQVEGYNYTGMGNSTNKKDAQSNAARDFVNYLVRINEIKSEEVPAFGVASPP

Sequence of PKR(1-2) (P19525 1-186): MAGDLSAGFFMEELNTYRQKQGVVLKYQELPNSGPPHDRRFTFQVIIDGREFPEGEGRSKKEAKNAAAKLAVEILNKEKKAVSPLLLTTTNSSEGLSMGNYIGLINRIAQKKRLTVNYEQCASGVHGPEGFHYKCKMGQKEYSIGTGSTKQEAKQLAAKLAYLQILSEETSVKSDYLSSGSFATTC

| Sequence | binding signal [1] [fluorescence intensity] | binding signal [2] [fluorescence intensity] | binding signal [3] [fluorescence intensity] | binding signal [4] [fluorescence intensity] | binding signal [5] [fluorescence intensity] | binding signal [6] [fluorescence intensity] | binding signal [7] [fluorescence intensity] | binding signal [8] [fluorescence intensity] | binding signal [9] [fluorescence intensity] | binding signal [10] [fluorescence intensity] |
| --- | --- | --- | --- | --- | --- | --- | --- | --- | --- | --- |
| CAGUGCAAUGAUGAAAGGGCAU | 43 ± 4.72 | 478 ± 6.75 | 33.6 ± 1.92 | 537.8 ± 3.27 | 22 ± 1.29 | 26.1 ± 1.95 |  |  |  |  |
| UGAGGUAGUAGGUUGUAUAGUU | 24.9 ± 1.13 | 395 ± 44.7 |  | 584.8 ± 5.47 | 21.92 ± 0.0141 | 24.2 ± 0.735 | 21.4 ± 1.84 |  |  |  |
| UAGCUUAUCAGACUGAUGUUGA |  | 31 ± 1.68 |  | 631 ± 33.9 | 23.2 ± 3.02 |  |  |  |  |  |
| UGAGGUAGUAGGUUGUGUGGUU | 155 ± 53.3 | 1560 ± 215 | 57.9 ± 2.93 | 871 ± 40.8 | 22.6 ± 1.85 | 32.8 ± 1.94 | 24.2 ± 1.14 | 53.5 ± 3.56 | 31.8 ± 4.56 | 68.5 ± 11.3 |
| AGAGGUAGUAGGUUGCAUAGUU | 97 ± 3.22 | 1530 ± 59.8 | 29.21 ± 0.262 | 1240 ± 50.7 | 23.9 ± 0.346 | 28.3 ± 2.28 | 20.2 ± 1.15 | 24.8 ± 1.68 | 24.2 ± 0.771 | 29.6 ± 4.33 |
| UGAGGUAGUAGGUUGUAUGGUU | 134 ± 3.36 | 1460 ± 57.5 | 38.3 ± 1.35 | 1030 ± 40.8 | 22.7 ± 0.559 | 40.1 ± 0.601 | 22.4 ± 0.396 | 28.7 ± 2.65 | 30.3 ± 3.34 | 49.7 ± 9.25 |
